The values below come from paper PMC5540273 (PLoS ONE, 2017).

Molecules are shown by their SMILES.

The subject of assay [1] is CLK1.
The subject of assay [2] is CSK.
Assay [3] has as its system CSNK1A1L.
In assay [4] the test system is CSNK1D.
The subject of assay [5] is CSNK1G1.
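Note: kd values determined as follow-up on hits from a single-replicate KINOMEscan panel screen.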

As usually defined, the Kd is the free concentration of one partner at which half of the binding sites on the other are occupied at equilibrium, for simple one-to-one binding. A lower Kd goes with a tighter complex. In assay [1], `CC(C)(C)c1ccc(C(=O)Nc2cn3cc(-c4cccnc4)ccc3n2)cc1` had a Kd of 280 nM.

As for `CS(=O)(=O)c1ccc(-c2nc3n(c2-c2ccncc2)CCC3)cc1` [SKF-105942], the Kd in assay [2] is greater than 10 µM.

Turning to `CCn1c(-c2cccnc2O)nc2cnccc21` [SB-736715], the Kd in assay [3] is greater than 10 µM.

Take `CN(C)CCN(C)C(=O)c1cc(-c2ccncc2)c(-c2ccc(Cl)c(O)c2)o1.Cl.Cl` [SB-710397]: the affinity in assay [4], expressed as Kd, was 220 nM.

The compound `CSc1nn2c(=O)cc(N3CCOCC3)nc2n1Cc1cccc(C(F)(F)F)c1C` [GSK2363608] displayed a Kd in assay [5] greater than 10 µM.
